Test results as given in PubChem BioAssay.
The source made the active and inactive calls.

target: Dihydroorotate dehydrogenase (quinone), mitochondrial (Plasmodium falciparum (isolate 3D7)) (UniProt Q08210); test: inhibition of P. falciparum DHODH – biochemical, C-terminal His tag, absorbance 600 nm, primary screen (AID 1175); settings: PfDHODH enzyme, DCIP absorbance 600 nm; higher = more signal, called active from +8 up or from −8 down;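 also: recombinant parasite enzyme with a five histidine tag at its C terminus; test concentration not given here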
Sequence (Q08210 whole entry, looked up): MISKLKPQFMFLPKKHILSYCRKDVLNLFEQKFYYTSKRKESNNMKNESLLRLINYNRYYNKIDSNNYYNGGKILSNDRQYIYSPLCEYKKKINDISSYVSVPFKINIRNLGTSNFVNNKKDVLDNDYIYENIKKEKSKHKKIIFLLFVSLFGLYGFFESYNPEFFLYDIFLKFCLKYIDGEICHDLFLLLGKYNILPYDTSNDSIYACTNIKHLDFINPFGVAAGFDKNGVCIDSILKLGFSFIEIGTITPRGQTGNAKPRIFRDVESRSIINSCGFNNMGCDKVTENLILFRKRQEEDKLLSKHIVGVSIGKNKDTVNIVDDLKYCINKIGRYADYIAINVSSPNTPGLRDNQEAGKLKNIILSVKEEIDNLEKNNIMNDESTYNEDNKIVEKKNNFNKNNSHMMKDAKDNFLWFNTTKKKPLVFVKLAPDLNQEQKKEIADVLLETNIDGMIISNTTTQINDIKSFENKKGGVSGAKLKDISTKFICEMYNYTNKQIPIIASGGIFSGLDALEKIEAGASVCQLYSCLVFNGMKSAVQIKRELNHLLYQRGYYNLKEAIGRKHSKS

Composite z-score, inactive:
COCC(=C=CC[C@H](O)c1ccc(OCCO)cc1)C[C@H](O)COCc1ccccc1 -0.95
O=C1NC(=O)C2C1C=CC(C(O)c1cc(C(F)(F)F)cc(C(F)(F)F)c1)N2Nc1ccc(Cl)cc1Cl (stereo not given) -0.195
COC(=O)[C@H](Cc1ccccc1)N1CC(/C=C/C2CC2)=C[C@@H]1[C@@H](O)Cc1ccccc1 0.114
NC(=O)NCC#Cc1ccc2c(c1)[C@]1(C(=O)N2)[C@H](C(=O)Nc2nc3ccccc3s2)[C@H]2C(=O)O[C@H](c3ccccc3)[C@H](c3ccccc3)N2[C@@H]1c1ccc(O)cc1 0.9
O=C1O[C@@H](c2ccccc2)[C@@H](c2ccccc2)N2[C@@H](c3ccc(O)cc3)[C@]3(C(=O)Nc4ccc(C#CC5=CCCCC5)cc43)[C@@H](C(=O)N3CCN(c4ncccn4)CC3)[C@H]12 -0.824
CC(=O)NCCCC[C@@H]1NC(=O)[C@@H]2C[C@H](C(=O)O)[C@H](c3ccc(O)cc3)N2C1=O 0.435
COc1cc(CO)cc(I)c1O[C@H]1C=C(C(=O)NCCO)C[C@@H](NCc2ccccc2F)[C@@H]1O 1.28
O=C1NCC(=O)N2[C@@H]1C[C@@H](C(=O)O)[C@H]2c1ccc(O)cc1 -0.273
COC(=O)[C@@]1(Cc2ccc(F)cc2)[C@H]2c3cc(C(=O)N4CCCC4)n(CCF)c3C[C@H]2CN1C(=O)c1ccccc1 -0.41
C[C@]1(C(=O)O)c2ccccc2C(=O)N(Cc2ccccc2)[C@H]1c1ccc(CO)cc1 0.798
CCOC(=O)C[C@H]1[C@H](OC(=O)c2ccc(-c3ccccc3)cc2)[C@@H](NC(=O)C2CCCCC2)c2cc(OCCCO)ccc2N1C(=O)c1ccccc1 0.141
O=C1O[C@@H](c2ccccc2)[C@@H](c2ccccc2)N2[C@@H](c3ccccc3OCCO)[C@]3(C(=O)Nc4ccccc43)[C@@H](C(=O)NC[C@H](O)c3ccccc3)[C@H]12 1.65
C=CC1c2cc(O)c(OC)cc2CCN1Cc1sc2ccccc2c1Cl (stereo not given) -1.04
CC(C)CN1C(=O)[C@@]2(c3ccc([N+](=O)[O-])cc3)CC(=O)N(CC34CC5CC(CC(C5)C3)C4)[C@@H]2c2ccc(CO)cc21 -4.84
COCCOC(=O)N1C(=O)[C@@]2(c3cc(C#Cc4ccc(OC)cc4)ccc31)[C@H](C(=O)N1CCN(c3ncccn3)CC1)[C@H]1C(=O)O[C@H](c3ccccc3)[C@H](c3ccccc3)N1[C@@H]2c1ccccc1OCCO 0.27
CCOC(=O)C[C@H]1[C@H](OC(=O)Cc2ccc3c(c2)OCO3)[C@@H](NC(=O)Cc2ccc(OC)cc2)c2cc(OCCCO)ccc2N1C(=O)c1ccccc1 0.0225
[N-]=[N+]=Nc1ccccc1C[C@]1(C(=O)NCc2ccccc2)N=C(c2ccc(OCCCO)cc2)O[C@H]1c1ccccc1 1.18
COC(=O)Cn1c(C(=O)N2CCCC2)cc2c1C[C@H]1CN(C(=O)c3ccccc3)[C@@](Cc3ccc(F)cc3)(C(=O)OC)[C@@H]21 -0.653
COc1ccc(NN2C(C(O)c3ccco3)C=CC3C(=O)N(C4CCCCC4)C(=O)C32)cc1 (stereo not given) 0.181
CCCCN1CC=CC23O[C@@H]4C=CCOC(=O)[C@@H]4[C@H]2C(=O)N(C(C)CO)[C@@H]3C1=O (stereo not given in full) -1.49
COc1ccc(NC(=O)O[C@H]2[C@H](OC(=O)Nc3ccc4c(c3)OCO4)[C@@H](OC(=O)Nc3ccc4c(c3)OCO4)[C@@H](OC)O[C@@H]2CO)cc1 -0.445
C=CCN1C(=O)[C@]2(CC=C)N=C(c3ccc(OCCCO)cc3)O[C@@H]2c2ccccc21 0.0306
CC1CC/C=C\[C@H]2OC34C=CCN(C(C)C)C(=O)[C@H]3N(CCCCCO)C(=O)[C@@H]4C2C(=O)O1 (stereo not given in full) -1.16
COC(=O)[C@@]1(Cc2ccccc2)[C@H]2c3cc(C(=O)N4CCCC4)n(Cc4ccsc4Br)c3C[C@H]2CN1C(=O)c1ccccc1 -0.876
NCCCCCNC(=O)[C@@H]1C[C@@H]2C(=O)N[C@@H](CCCCN)C(=O)N2[C@@H]1c1cccc(OCCO)c1 -0.308
CCOC(=O)C1=CC[C@@H](c2ccc([N+](=O)[O-])cc2)N(S(=O)(=O)c2ccc(C)cc2)[C@H]1c1ccccc1 0.914
CC(C)c1ccc(NN2C(C(O)c3ccco3)C=CC3C(=O)N(c4ccccc4)C(=O)C32)cc1 (stereo not given) 0.325
COC1(C)CN(Cc2ccccc2Br)[C@H](/C=C/c2ccccc2)[C@H](Cc2ccccc2)O1 (stereo not given in full) -0.167
CC=CC(O)C1C=CC2C(=O)N(C)C(=O)C2N1N1CCCCC1 (stereo not given) -0.811
CCOC(=O)C1=CC[C@@H](c2cc(Cl)ccc2Cl)N(S(=O)(=O)c2ccc(C)cc2)[C@H]1c1ccc(OC)cc1 0.658
C=C(CCCC)C(=O)CC[C@@H](OC(=O)c1ccccc1-c1ccccc1C(=O)O)c1cccc(OCCO)c1 -0.556
CC(C)(C)OC(=O)CC[C@@]1(C(=O)O)N=C(c2ccc(OCCCO)cc2)O[C@@H]1c1ccccc1CN=[N+]=[N-] 0.221
O=C1C[C@]2(c3ccc([N+](=O)[O-])cc3)C(=O)N(Cc3ccccc3)c3cc(CO)ccc3[C@H]2N1CC12CC3CC(CC(C3)C1)C2 -3.36
O=C(CS)NCCCCCCNC(=O)[C@@H]1C[C@@H]2C(=O)N3CCC[C@H]3C(=O)N2[C@@H]1c1cccc(OCCO)c1 -0.968
CN(C)CCCCNC(=O)[C@H]1C[C@H]2C(=O)N[C@@H](CCCCN(C)C)C(=O)N2[C@H]1c1cccc(OCCO)c1 -0.493
